A number with no mark means an inactive call. Results filed as inconclusive are left out. Active and inactive are the calls of the source. Unless noted, calls come from the whole dose curve; as a rule, active = well fitted curve in the direction sought with a large enough effect in the repeat runs; inconclusive = weak or mixed curves; inactive = no such curve, though single readings can be large; an effect the other way counts as inactive or inconclusive.

From PubChem BioAssay (Tox21) come the findings set out here.

The target of assay [1] is Luciferin 4-monooxygenase (Photinus pyralis) (UniProt P08659). The assay is described as follows: qHTS assay to identify small molecule inhibitors of firefly luciferase (AID 1224835). Note: nearly all actives have a fitted effect of over 25% in size. Note: potency is the fitted concentration of half-maximal effect. In short, it runs like this:
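Biochemical qHTS: compounds run as interplate titrations against purified firefly enzyme, with D-luciferin and ATP each at its KM concentration. Light output recorded by CCD imaging.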
In general terms: qHTS replaces the single test concentration by a dilution series.

The nature of assay [2]: qHTS assay to identify small molecule agonists of the constitutive androstane receptor (CAR) signaling pathway - cell viability counter screen (AID 1224836). Note: nearly all actives have a fitted effect of over 45% in size. Note: potency is the fitted concentration of half-maximal effect. In short, it runs like this:
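Using CellTiter-Fluor, viability of HepG2 cells harbouring hCAR and CYP2B6-2.2kb was measured following 23 h incubation with a 15-concentration compound series plus PK11195 (0.75 uM final).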

The nature of assay [3]: qHTS assay to identify small molecule antagonists of the constitutive androstane receptor (CAR) signaling pathway - cell viability counter screen (AID 1224837). Note: nearly all actives have a fitted effect of over 45% in size. Note: potency is the fitted concentration of half-maximal effect. In short, it runs like this:
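Fluorescence from CellTiter-Fluor served as the viability signal. Human hepatoma HepG2 cells stably bearing hCAR and CYP2B6-2.2kb received compound plus CITCO (50 nM final) for 23 hr.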

Assay [4] deals with Nuclear receptor subfamily 1 group I member 3 (Homo sapiens) (UniProt Q14994). The assay is described as follows: qHTS assay to identify small molecule antagonists of the constitutive androstane receptor (CAR) signaling pathway (AID 1224838).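 Note: HepG2 cells stably expressing hCAR with CYP2B6 luciferase reporter stimulated by CITCO; nearly all actives have a fitted effect of over 40% in size.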 Note: potency is the fitted concentration of half-maximal effect. In short, it runs like this: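 Quantitative HTS in double-stable HepG2-CYP2B6-hCAR cells. After 4 h plating, cells get compound (15 concentrations) and CITCO at 50 nM final, incubate 24 h at 37 C, then ONE-Glo luminescence is read.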

Assay [5] shares this target. The assay is described as follows: qHTS assay to identify small molecule agonists of the constitutive androstane receptor (CAR) signaling pathway (AID 1224839).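 For activation: HepG2 cells stably carrying human CAR and a CYP2B6 luciferase reporter.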 Note: nearly all actives have a fitted effect of over 15% in size. Note: potency is the fitted concentration of half-maximal effect. Put shortly:
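Double-stable HepG2 cells (hCAR, CYP2B6-2.2kb) seeded 4 h before compound addition. Exposure 24 h with 0.75 uM PK11195 final. Luciferase detected by ONE-Glo.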

The nature of assay [6]: qHTS assay to identify small molecule antagonists of the estrogen related receptor signaling pathway with the pleiotropic PPARgamma coactivator (PGC) from Tox21 10K library - cell viability counter screen (AID 1224840; active = well fitted cell-killing curve with a large enough effect in the repeat runs, not every such curve was filed as active; note: nearly all actives have a fitted effect of over 40% in size; note: potency is the fitted concentration of half-maximal effect). Put shortly:
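Compounds in DMSO, alongside positive and negative controls, were pinned onto PGC/ERR cells (2,000 per well). Exposure lasted 17.5 hours at 37 C, followed by a 30-minute CellTiter-Fluor incubation and fluorescence reading.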

The nature of assay [7]: qHTS assay to identify small molecule antagonists of the estrogen related receptor signaling pathway with the pleiotropic PPARgamma coactivator (PGC) from Tox21 10K library (AID 1224841; call rule not given here; note: actives are mostly falling curves and most rising ones were filed inactive; nearly all actives have a fitted effect of over 50% in size; note: potency is the fitted concentration of half-maximal effect). In short, it runs like this: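 Compound exposure ran 18 hours at 37 C in PGC/ERR cells (2,000/well) that had first rested 6 hours in a 37 C/5% CO2 incubator. Luciferase activity was then detected with One-Glo after a 30-minute room-temperature step.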

A short description of assay [8]: qHTS assay to identify small molecule agonists of the estrogen related receptor signaling pathway with the pleiotropic PPARgamma coactivator (PGC) from Tox21 10K library (AID 1224842). Note: nearly all actives have a fitted effect of over 15% in size. In short, it runs like this:
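PGC/ERR reporter cell line, 2,000 cells per well, incubated 6 h at 37 C before 23 nL compound in DMSO was added. After 18 h at 37 C, One-Glo luminescence read following 30 min at room temperature.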

For assay [9], the target named is Thyrotropin receptor (Homo sapiens) (UniProt P16473). The assay can be described thus: qHTS assay to identify small molecule agonists of the thyroid stimulating hormone receptor (TSHR) signaling pathway (AID 1224843; calls by dose curve; note: nearly all actives have a fitted effect of over 45% in size). In short, it runs like this:
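TSHR-HEK293 cells in agonist mode, 30 min room-temperature step, then cAMP measured by competitive HTRF (cAMP-d2 with anti-cAMP cryptate) after 1 h at room temperature. Tested at 15 concentrations in triplicate.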

Assay [10] in a line: qHTS assay to identify small molecule agonists of the hypoxia (HIF-1) signaling pathway - cell viability counter screen (AID 1224844; calls by dose curve; note: nearly all actives have a fitted effect of over 50% in size). In short, it runs like this: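 Luminescent ATP content (CellTiter-Glo, 30 min, room temperature) served as the viability measure in HRE-bla ME-180 cells exposed to compounds for 17 hrs in low-serum medium (0.5% dialyzed FBS).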
Assay [11] is described as follows: qHTS assay to identify small molecule agonists of H2AX (AID 1224845; active = well fitted activation curve with a large enough effect in the signal ratio in the repeat runs, not every such curve was filed as active; the % refers to the signal ratio). In short, it runs like this:
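Wild-type CHO-K1 cells, plated overnight, exposed 3hr at 37C to 15 concentrations (0.76% DMSO final). Lysed, then HTRF anti-pH2AX (S139) cryptate and anti-H2AX-d2 antibodies, 24 hr room temperature; 665/620 nm emission read.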

Assay [12] in a line: qHTS assay to identify small molecule agonists of the hypoxia (HIF-1) signaling pathway (AID 1224846; active = well fitted activation curve with a large enough effect in the signal ratio in the repeat runs, not every such curve was filed as active; the % refers to the signal ratio). Put shortly:
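Measured by blue/green FRET after loading CCF4-AM: beta-lactamase expressed from a hypoxia response element in ME-180 cells. Test agents were delivered in DMSO and left 17 hrs; cells had been plated 5 hrs earlier in low-serum (0.5% dialyzed FBS) medium.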

A short description of assay [13]: qHTS assay to identify small molecule agonists of H2AX - cell viability counter screen (AID 1224847; calls by dose curve; note: nearly all actives have a fitted effect of over 30% in size; note: potency is the fitted concentration of half-maximal effect). Put shortly: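 Quantitative HTS viability measurement: CHO-K1 wild-type cells in serum (10% FBS) medium, short 3 hr drug exposure at 37C with 0.76% DMSO, CellTiter-Glo luminescent detection.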
A short description of assay [14]: qHTS assay to identify small molecule antagonists of the estrogen related receptor (ERR) signaling pathway from Tox21 library (AID 1224848). Note: nearly all actives have a fitted effect of over 50% in size. Note: potency is the fitted concentration of half-maximal effect. In short, it runs like this:
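ERR reporter cell line (from NTP) seeded 2,000 cells/well, rested 6 h at 37 C/5% CO2, then pin-dosed with compounds in DMSO. After 18 h at 37 C, ONE-Glo added; luminescence read after 30 min at room temperature.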

Assay [15] is described as follows: qHTS assay to identify small molecule agonists of the estrogen related receptor (ERR) signaling pathway from Tox21 library (AID 1224849; calls by dose curve; note: nearly all actives have a fitted effect of over 15% in size). The conditions noted are these: ERR reporter cell line, ONE-Glo luciferase, 18 h; at 92.4 µM (top of the series) unless noted. In short, it runs like this: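 We plated ERR reporter cells, waited 6 h, added compounds in DMSO by pin tool and incubated them 18 h at 37 C. ONE-Glo was then added and luminescence read after 30 min.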

The nature of assay [16]: qHTS RealTime-Glo MT Cell Viability Assay in HepG2 cells - 24 hour (AID 1224867). Note: nearly all actives have a fitted effect of over 50% in size. In short, it runs like this:
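Tox21 10K library screened in qHTS format on HepG2 cells carrying RealTime-Glo reagents. Compounds were added after a 5 h preincubation, and the luminescent signal from continuous culture was measured repeatedly during 40 h treatment.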

Assay [17] can be described thus: qHTS RealTime-Glo MT Cell Viability Assay in HEK293 cells - 32 hour (AID 1224868). Note: nearly all actives have a fitted effect of over 50% in size. Note: potency is the fitted concentration of half-maximal effect. Put shortly:
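Luminescence generated by NanoLuc from substrate produced by living HEK293 cells served as the viability signal. Each value reflects the reading at its stated time point during continuous 40 h compound exposure at 37 C.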

A short description of assay [18]: A CellTox Green Cytotoxicity Assay to monitor cytotoxicity in HEK293 cells - 0 hour (AID 1224869). Note: nearly all actives have a fitted effect of over 50% in size. Put shortly: (§1)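 Each value comes from one timepoint of a single continuous run in which HEK293 cells with CellTox Green were exposed to compound for up to 40 h at 37 C, dye fluorescence rising with cell death.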
Assay [19] is described as follows: qHTS RealTime-Glo MT Cell Viability Assay in HepG2 cells - 40 hour (AID 1224870). Note: nearly all actives have a fitted effect of over 50% in size. Put shortly: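 HepG2 cells (600/well) mixed with RealTime-Glo MT reagent, settled 5 h at 37 C/5% CO2 before compound addition. Nonlytic NanoLuc luminescence from viable-cell prosubstrate reduction read repeatedly during 40 h treatment at 37 C.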
Assay [20] in a line: A CellTox Green Cytotoxicity Assay to monitor cytotoxicity in HEK293 cells - 40 hour (AID 1224871). Note: nearly all actives have a fitted effect of over 45% in size. Note: potency is the fitted concentration of half-maximal effect. In short, it runs like this:
as §1
% is set by controls: 0 for no effect and ±100 for the full control effect.

Sequence of Thyrotropin receptor (Homo sapiens) (P16473 whole entry, looked up): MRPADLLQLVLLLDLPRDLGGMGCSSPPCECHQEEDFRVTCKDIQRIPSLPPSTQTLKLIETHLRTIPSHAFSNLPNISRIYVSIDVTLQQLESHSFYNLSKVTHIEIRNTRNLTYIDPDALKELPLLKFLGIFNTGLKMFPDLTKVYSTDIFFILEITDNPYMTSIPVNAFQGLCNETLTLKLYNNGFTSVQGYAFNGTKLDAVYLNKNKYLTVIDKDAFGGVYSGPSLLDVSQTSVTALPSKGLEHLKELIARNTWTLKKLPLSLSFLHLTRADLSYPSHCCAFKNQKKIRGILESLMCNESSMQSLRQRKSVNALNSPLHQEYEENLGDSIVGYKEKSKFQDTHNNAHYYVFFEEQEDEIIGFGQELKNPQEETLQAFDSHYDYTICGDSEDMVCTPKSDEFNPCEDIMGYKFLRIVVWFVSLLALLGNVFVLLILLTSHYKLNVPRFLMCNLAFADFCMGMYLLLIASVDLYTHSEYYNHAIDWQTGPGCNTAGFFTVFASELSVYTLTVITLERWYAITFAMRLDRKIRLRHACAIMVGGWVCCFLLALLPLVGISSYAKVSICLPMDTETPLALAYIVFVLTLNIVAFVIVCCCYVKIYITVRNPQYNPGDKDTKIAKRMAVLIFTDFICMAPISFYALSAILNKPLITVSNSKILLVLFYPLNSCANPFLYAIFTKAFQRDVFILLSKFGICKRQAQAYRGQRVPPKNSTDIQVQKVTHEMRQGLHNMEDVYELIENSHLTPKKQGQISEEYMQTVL
Sequence of Luciferin 4-monooxygenase (Photinus pyralis) (P08659 whole entry, looked up): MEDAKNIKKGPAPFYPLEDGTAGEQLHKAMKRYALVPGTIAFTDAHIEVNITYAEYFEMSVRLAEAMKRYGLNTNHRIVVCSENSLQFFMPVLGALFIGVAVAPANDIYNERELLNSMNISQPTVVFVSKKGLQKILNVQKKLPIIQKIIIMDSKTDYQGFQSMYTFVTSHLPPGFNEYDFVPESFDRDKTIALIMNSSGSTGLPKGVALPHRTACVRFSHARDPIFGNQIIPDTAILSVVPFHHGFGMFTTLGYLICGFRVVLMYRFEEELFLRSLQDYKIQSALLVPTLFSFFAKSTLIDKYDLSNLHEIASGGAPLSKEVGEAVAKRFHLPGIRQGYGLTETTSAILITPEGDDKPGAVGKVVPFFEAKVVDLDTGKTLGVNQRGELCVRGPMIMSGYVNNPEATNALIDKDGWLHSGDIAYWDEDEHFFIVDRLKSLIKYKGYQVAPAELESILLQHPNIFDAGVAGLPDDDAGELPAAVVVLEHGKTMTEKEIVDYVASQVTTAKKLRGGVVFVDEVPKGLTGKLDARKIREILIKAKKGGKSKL
Sequence of Nuclear receptor subfamily 1 group I member 3 (Homo sapiens) (Q14994 whole entry, looked up): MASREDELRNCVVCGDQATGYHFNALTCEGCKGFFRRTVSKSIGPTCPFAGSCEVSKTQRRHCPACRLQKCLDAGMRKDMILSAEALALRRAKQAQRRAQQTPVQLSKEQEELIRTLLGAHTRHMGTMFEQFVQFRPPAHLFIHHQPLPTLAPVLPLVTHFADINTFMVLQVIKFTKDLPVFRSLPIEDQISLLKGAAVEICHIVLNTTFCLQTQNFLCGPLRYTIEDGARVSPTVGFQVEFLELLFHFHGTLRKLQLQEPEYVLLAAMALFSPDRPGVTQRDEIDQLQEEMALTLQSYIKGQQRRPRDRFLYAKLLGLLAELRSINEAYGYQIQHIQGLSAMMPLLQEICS

Regarding `CC(C)c1ccccc1N`, the Potency result in assay [1], in [2], in [3], in assay [4], in assay [5] and in assay [6] was “inactive” each time. Besides, the Potency entry in [7], in [8], in assay [9], in assay [10], in assay [11] and in assay [13] was “inactive” in each case. Also, the Potency result in assay [14], in assay [16], in [17], in assay [18], in assay [19] and in assay [20] was “inactive” throughout. For the same compound, in assay [12], the call was inactive. Further, the activity change, positive = activation in assay [15] was 3.39%.

As for `CCN(CC)c1ccc(N)cc1`, the Potency was 41 µM (active) in assay [1]; 31.5 µM (active) in assay [2]; 28.1 µM (active) in assay [3]; 62.8 µM (active) in [4]; 7.05 µM (active) in assay [5]; 25 µM (active) in [6]. The Potency is 2.5 µM (active) in assay [7]; 51.9 µM (active) in [13]; 2.5 µM (active) in assay [14]; 22.5 µM (active) in assay [17]; 44.8 µM (active) in assay [20]. Moreover, the Potency result in assay [8], in assay [10] and in [18] was “inactive” throughout. The activity change, positive = activation in assay [15] was -77.3%.

As for `CCOCOCC`, the Potency entry in assay [1], in assay [2], in assay [3], in assay [4], in assay [5] and in [6] was “inactive” throughout. Also, the Potency result in assay [7], in [8], in assay [9], in [10], in assay [11] and in assay [13] was “inactive” in each case. Besides, the Potency result in [14], in assay [16], in assay [17], in assay [19] and in assay [20] was “inactive” throughout. Also, the compound was called inactive in [12]. The activity change, positive = activation in assay [15] was 0.502%.

With `C[Si](C)(C)Cl`, the Potency result in assay [1], in assay [2], in [3], in assay [4], in [5] and in assay [6] was “inactive” throughout. In addition, the Potency result in [7], in assay [8], in [9], in assay [10], in [11] and in [14] was “inactive” in each case. For the same compound, the Potency result in assay [16], in [17], in assay [18], in [19] and in [20] was “inactive” throughout. The compound was classed as inactive in assay [12]. The activity change, positive = activation in [15] is 0.496%.

Turning to `CCOC(OCC)C(=O)c1ccccc1`, the Potency result in assay [1], in assay [2], in assay [3], in assay [4], in [5] and in [6] was “inactive” throughout. For the same compound, the Potency entry in [7], in [8], in assay [10], in [11], in assay [13] and in assay [14] was “inactive” in each case. Further, the Potency entry in [16], in [17], in [18], in assay [19] and in assay [20] was “inactive” in each case. In assay [12], the compound was classed as inactive. Moreover, the activity change, positive = activation in [15] was 1.64%.

For `CCc1cccc(CC)c1N(COC)C(=O)CS(=O)(=O)O`, the Potency result in assay [1], in assay [2], in [3], in assay [4], in assay [5] and in [6] was “inactive” throughout. Also, the Potency result in [7], in [8], in assay [9], in assay [10], in [11] and in assay [13] was “inactive” each time. The Potency entry in assay [14], in [16], in assay [17], in [18], in assay [19] and in assay [20] was “inactive” throughout. The call in assay [12] was inactive. Further, in [15], the activity change, positive = activation is -4.79%.
